Results filed as inconclusive are left out. Calls of active or inactive are those of the source. The call rests on the fitted dose curve. Numbered stars: 1 amine (or outer) side, 2 acyl side, 3 side chain; on linkers, the order of the positions; unused ones are H or OH. Square brackets hold non-standard residues; d marks the D form. Side chains are listed from the residue outwards. Peptide text beside a SMILES is read from it. * marks the point of attachment. Ethylenediamine = C(CN[*:2])N[*:1]; Hyp = O=C(O)[C@@H]1C[C@@H](O)CN1; Phg = N[C@H](C(=O)O)c1ccccc1; CO = O=C([*:1])[*:2]; Bn = c1ccc(C*)cc1
Key:
[1] = Primary qHTS for inhibitors of SARS-S pseudo-typed particle cell entry (AID 1479145); details: SARS-S pseudotyped particle cell entry, luciferase reporter; series mostly up to 57.1 µM; further: nearly all actives have a fitted effect of over 45% in size
[2] = Primary qHTS for Huh7 cytotoxicity: counterscreen for inhibitors of MERS-S pseudotyped particle cell entry (AID 1479147); details: cell viability read-out; series mostly up to 57.1 µM
[3] = Primary qHTS for inhibitors of MERS-S pseudo-typed particle cell entry (AID 1479149); details: MERS-S pseudotyped particle entry, luciferase; series mostly up to 57.1 µM; further: nearly all actives have a fitted effect of over 60% in size
[4] = Primary qHTS for Vero E6 cytotoxicity: counterscreen for inhibitors of SARS-S pseudo-typed particle cell entry (AID 1479150); details: cell viability; series mostly up to 57.1 µM
[5] = Cytotoxicity counterscreen for inhibitors of SARS-CoV-2 cell entry (AID 1645845); details: cell viability (SARS-CoV-2 entry assay cells); series mostly up to 57.1 µM; further: nearly all actives have a fitted effect of over 50% in size
Procedure, shortened: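 After a 15 min room-temperature ATPLite 1step step, luminescence reflected ATP remaining in HEK293-ACE2 cells exposed to compound for 1 h plus 48 h at 37 C, with percent activity set by cell and no-cell controls.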

Measured: Potency

CCOC(=O)[C@H](C)C[C@@H](Cc1ccc(-c2ccccc2)cc1)NC(=O)CCC(=O)O
inactive: all assays above

CCOC(=O)COc1ccc2c(=O)cc(-c3ccccc3)oc2c1
inactive: all assays above

CC(=O)O[C@]1(C(C)=O)CC[C@H]2[C@@H]3C[C@H](C)C4=CC(=O)C=C[C@]4(C)[C@@]3(F)[C@@H](O)C[C@@]21C
inactive: all assays above

COc1cccc(N2CCN(C3=Nc4c(F)cccc4[C@H](CC(=O)O)N3c3cc(C(F)(F)F)ccc3OC)CC2)c1
inactive: all assays above

CC1=CC(O)CC(C)(C)C1/C=C/C(C)=C/C=C/C(C)=C/C=C/C=C(C)/C=C/C=C(C)/C=C/C1=C(C)CC(O)CC1(C)C (stereo not given)
inactive: all assays above

CC1(C)S[C@@H]2[C@H](NC(=O)[C@H](NC(=O)N3CCNC3=O)c3ccccc3)C(=O)N2C1C(=O)O (stereo not given in full)
inactive: all assays above

OCc1cc(C(O)CNCCCCCCOCCOCc2c(Cl)cccc2Cl)ccc1O (stereo not given)
inactive: all assays above

COC(F)(F)C(Cl)Cl
inactive: all assays above

CC(C)[C@@H](C)/C=C/[C@@H](C)[C@H]1CC[C@H]2/C(=C/C=C3\C[C@@H](O)CC[C@@H]3C)CCC[C@]12C
inactive: all assays above

NC(=O)C1CCCN1C(=O)C(Cc1cnc[nH]1)NC(=O)C1CCC(=O)N1 (stereo not given)
inactive: all assays above

Nc1c(Br)cc(Br)cc1CNC1CCC(O)CC1 (stereo not given)
inactive: all assays above

C[N+]1(C)[C@@H]2CC(OC(=O)C(O)(c3cccs3)c3cccs3)C[C@H]1[C@H]1O[C@@H]12 (stereo not given in full)
inactive: all assays above

CCC(=O)Oc1ccc2c(c1)CC[C@@H]1[C@H]2CC[C@]2(C)[C@@H](OC(=O)CC)CC[C@@H]12
inactive: all assays above

CCCCCc1ccc(C)cc1O
inactive: all assays above

CN[C@H]1C[C@@H](N)[C@H](O)[C@@H](O[C@@H]2O[C@H](CO)[C@H](O)[C@@H]3OC4(O[C@H]23)O[C@H]([C@@H](N)CO)[C@H](O)[C@H](O)[C@H]4O)[C@@H]1O (stereo not given in full)
inactive: all assays above

C[S+](CC[C@H](N)C(=O)O)C[C@H]1O[C@@H](n2cnc3c(N)ncnc32)[C@H](O)[C@H]1O (stereo not given in full)
inactive: all assays above

CNC(=O)c1c(I)c(C(=O)NCC(=O)Nc2c(I)c(C(=O)O)c(I)c(C(=O)NCCO)c2I)c(I)c(N(C)C(C)=O)c1I
inactive: all assays above

CCC(C)C(NC(=O)C(Cc1ccc(O)cc1)NC(=O)C(NC(=O)C(CCCN=C(N)N)NC(=O)C(N)CC(=O)O)C(C)C)C(=O)NC(Cc1cnc[nH]1)C(=O)N1CCCC1C(=O)NC(Cc1ccccc1)C(=O)O (stereo not given)
inactive: all assays above

CC(C)(C)NC(=O)[C@@H]1C[C@@H]2CCCC[C@H]2CN1C[C@@H](O)[C@H](Cc1ccccc1)NC(=O)[C@H](CC(N)=O)NC(=O)c1ccc2ccccc2n1
inactive: all assays above

CC(C)(C)c1ccc2c(S(=O)(=O)O)c(C(C)(C)C)ccc2c1
inactive: all assays above

COc1ccc(CC(C)(C)NC[C@H](O)c2cc(O)cc3c2OCC(=O)N3)cc1
inactive: all assays above

CCC(O)c1ccccc1 (stereo not given)
inactive: all assays above

CCCCc1cc2c(=O)c(C(=O)OC)c[nH]c2cc1OCc1ccccc1
inactive: all assays above

CC1(C)S[C@@H]2[C@H](NC(=O)[C@H](N)c3ccccc3)C(=O)N2[C@H]1C(=O)OCOC(=O)[C@@H]1N2C(=O)C[C@H]2S(=O)(=O)C1(C)C
inactive: all assays above

CSCC[C@H](N)C(=O)O
inactive: all assays above

C=CC[N@@+]12CC[C@]34c5ccccc5N5/C=C6\C7N(/C=C(\C53)[C@@H](C[C@@H]41)/C(=C/CO)C2)c1ccccc1[C@@]71CC[N@@+]2(CC=C)C/C(=C\CO)[C@@H]6C[C@@H]12 (stereo not given in full)
inactive: all assays above

O=C(OC1C[C@@H]2CC3C[C@@H](C1)N2CC3=O)c1c[nH]c2ccccc12 (stereo not given in full)
inactive: all assays above

Cc1cc(O)ccc1C(C)(C)C
inactive: all assays above

COCC1=C(C(=O)OC(C)OC(=O)OC(C)C)N2C(=O)[C@@H](NC(=O)/C(=N/OC)c3csc(N)n3)[C@H]2SC1 (stereo not given in full)
inactive: all assays above

Cc1oc(=O)oc1COC(=O)N1CC[C@@H](N2CC/C(=C\C3=C(C(=O)O)N4C(=O)[C@@H](NC(=O)/C(=N/O)c5nsc(N)n5)[C@H]4SC3)C2=O)C1
inactive: all assays above

C[C@H](NCCc1ccc(O)cc1)[C@H](O)c1ccc(O)cc1
inactive: all assays above

COc1ccc(/C=C/C(=O)OCCC(C)C)cc1
inactive: all assays above

C[C@]12C=CC(=O)C=C1CCC1C2[C@@H](O)C[C@@]2(C)C1CC[C@]2(O)C(=O)COC(=O)CCC(=O)O (stereo not given in full)
inactive: all assays above

CCCCCCCCCCCCCCCC(=O)OC[C@@H](O)[C@H]1OC[C@H](O)[C@H]1O
inactive: all assays above

C[C@H]1O[C@]2(CS1)CN1CCC2CC1
inactive: all assays above

OC[C@H]1O[C@@H](O)[C@H](O)[C@@H](O)[C@@H]1O
inactive: all assays above

NCCCC[C@@H]1NC(=O)[C@@H](Cc2c[nH]c3ccccc23)NC(=O)[C@H](c2ccccc2)NC(=O)[C@@H]2C[C@@H](OC(=O)NCCN)CN2C(=O)[C@H](Cc2ccccc2)NC(=O)[C@H](Cc2ccc(OCc3ccccc3)cc2)NC1=O (cyclo([Hyp]([CO-Ethylenediamine])[Phg][dW]KY(Bn)F))
inactive: all assays above

CC(=O)OCC(=O)[C@@]1(O)[C@H](C)C[C@H]2[C@@H]3C[C@H](F)C4=CC(=O)C=C[C@]4(C)[C@@]3(F)[C@@H](O)C[C@@]21C
inactive: all assays above

CCCCC(CC)CCC(CC(C)C)OS(=O)(=O)O (stereo not given)
inactive: all assays above

CCC(=O)O[C@]1(C(=O)COC(C)=O)CC[C@H]2[C@@H]3C[C@H](C)C4=CC(=O)C=C[C@]4(C)[C@H]3[C@@H](O)C[C@@]21C
inactive: all assays above

CC(=O)c1cc2cccc(OCC(O)CNC(C)C)c2o1 (stereo not given)
inactive: all assays above

CC(C)CCC[C@@H](C)[C@H]1CC[C@H]2[C@@H]3CC[C@H]4C[C@@H](O)CC[C@]4(C)[C@@H]3CC[C@]12C
inactive: all assays above
